# A collection of fitness landscapes (doi:10.1126/science.1257360)
# The full ranking holds about 140,000 sequences; the median of “enrichment ratio after two sorts for PhoP signalling” is about 0, and the highest 2% start at about 11. The sample holds the highest values, similar sequences and a random draw of the others, so the mix is not that of the screen.
# B1: PhoQ; a variant is named by its letters at X, in order, P23837 (parent)
# chain: MKKLLRLFFPLSLRVRFLLATAAVVLVLSLAYGMVALIGYSVSFDKTTFRLLRGESNLFYTLAKWENNKLHVELPENIDKQSPTMTLIYDENGQLLWAQRDVPWLMKMIQPDWLKSNGFHEIEADVNDTSLLLSGDHSIQQQLQEVREDDDDAEMTHSVAVNVYPATSRMPKLTIVVVDTIPVELKSSYMVWSWFIYVLSANLLLVIPLLWVAAWWSLRPIEALAKEVRELEEHNRELLNPATTRELTSLVRNLNRLLKSERERYDKYRTTLTDLTHSLKTPLXXLQXXLRSLRSEKMSVSDAEPVMLEQISRISQQIGYYLHRASMRGGTLLSRELHPVAPLLDNLTSALNKVYQRKGVNISLDISPEISFVGEQNDFVEVMGNVLDNACKYCLEFVEISARQTDEHLYIVVEDDGPGIPLSKREVIFDRGQRVDTLRPGQGVGLAVAREITEQYEGKIVAGESMLGGARMEVIFGRQHSAPKDE
# Variants of: B1
# Test: enrichment ratio after two sorts for PhoP signalling (ratio (wild type AVST 3.29)); higher = more functional
# Conditions: with PhoP (E. coli)
row,Variant,enrichment ratio
1,VGDP,≤ 0.25
2,RAMR,≤ 0.25
3,YTYM,≤ 0.25
4,WMWP,≤ 0.25
5,TDVC,24.1
6,SYVC,0.486
7,KSIC,≤ 0.25
8,STIC,13
9,YTIC,≤ 0.25
10,TDVG,4.14
11,TDIC,14.4
12,KDVC,≤ 0.25
13,SDVG,1.53
14,LTIC,≤ 0.25
15,SDVC,11.5
16,SCIC,7.92
17,NESI,≤ 0.25
18,PFYL,≤ 0.25
19,GFIL,≤ 0.25
20,INEF,≤ 0.25
21,MTNK,≤ 0.25

row,Variant,enrichment ratio
1,IERL,≤ 0.25
2,MGNR,≤ 0.25
3,FHQW,≤ 0.25
4,WMHQ,≤ 0.25
5,VIIW,≤ 0.25
6,SYIC,0.411
7,SDIC,15.1
8,SDRC,≤ 0.25
9,VCHE,≤ 0.25
10,GIRT,≤ 0.25
11,ASTM,12.3
12,ASPM,0.773
13,ASAM,20.2
14,ASGM,22.7
15,ASWM,≤ 0.25
16,ASRM,≤ 0.25
17,ASGD,≤ 0.25
18,ASAY,4.58
19,ASDH,≤ 0.25
20,TKYS,≤ 0.25
21,NHDM,≤ 0.25

row,Variant,enrichment ratio
1,KGIG,≤ 0.25
2,IWNF,≤ 0.25
3,ETES,≤ 0.25
4,IRLA,0.272
5,GMFY,≤ 0.25
6,FLEE,≤ 0.25
7,PCYL,≤ 0.25
8,FIHC,≤ 0.25
9,LFFW,≤ 0.25
10,MMQI,≤ 0.25
11,TMQS,14.3
12,TMQI,12.3
13,TMQP,≤ 0.25
14,KMQS,≤ 0.25
15,NMQS,≤ 0.25
16,KESH,≤ 0.25
17,VQMH,≤ 0.25
18,RVAL,≤ 0.25
19,TFSS,11.4
20,WFSS,≤ 0.25
21,TFSK,≤ 0.25

row,Variant,enrichment ratio
1,TGSS,11
2,CFSS,11.9
3,VFSS,≤ 0.25
4,LGDN,≤ 0.25
5,FQYK,≤ 0.25
6,SISM,16
7,SVRM,≤ 0.25
8,SVGM,9.35
9,LTSM,≤ 0.25
10,SISF,10.7
11,ITSM,2.11
12,STSM,16.4
13,SNSM,33.4
14,SNSF,10.8
15,SVSM,13.3
16,KYSM,≤ 0.25
17,HVDL,≤ 0.25
18,YFNP,≤ 0.25
19,PTIT,≤ 0.25
20,IFSN,≤ 0.25
21,KGDF,≤ 0.25
